Reference: PubChem BioAssay AID1159580 (chemical genetic matrix, 2015)
Several values for one entry are separate records, joined by “and”; a condition that tells them apart may be missing. Identical values can stand only once. Out of some 5,500 compounds screened, about 2,000 (36%) were called active. About 18% were inconclusive and are not listed. No stated cut-off is given here; in the data, active means normalized growth mostly below about 0.91 (no sharp cut-off); inconclusive means no clear call, values can overlap the other calls; inactive means mostly above about 0.92. The list shows a part of the results.

Experiment: chemical genetic growth profiling, strain panel (AID 1159580);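 further: tested at 20 µM; growth read once vehicle control cultures reached saturation at 30 °C; 1 = growth at the plate median or of vehicle wells; lower values mean less growth of the strain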
Settings: S. cerevisiae deletion strains, growth OD

Measured: normalized growth

CCN1C[C@@]2(COC)C3[C@@H](OC)[C@H]4[C@@H]1[C@]3(C(OC)C[C@H]2O)C1C[C@@]2(O)[C@H](OC(=O)c3ccccc3)C1[C@]4(OC(C)=O)[C@@H](O)[C@@H]2OC (stereo partly drawn)
inactive: locus YAL021C, strain ccr4, active compounds read low 1.03 | locus YAL026C, strain drs2, active compounds read low 1.02 | locus YAL030W, strain snc1, active compounds read low 1 | locus YBL061C, strain skt5, active compounds read low 1 | locus YBR009C, strain hhf1, active compounds read low 1.06 | locus YBR021W, strain FUR4, active compounds read low 0.985 | locus YBR023C, strain chs3, active compounds read low 1.01 | locus YBR171W, strain sec66, active compounds read low 1.01 | locus YBR229C, strain ROT2, active compounds read low 1.02 | locus YBR231C, strain swc5, active compounds read low 0.995 | locus YBR279W, strain paf1, active compounds read low 1.02 | locus YCL011C, strain gbp2, active compounds read low 1.02 | locus YCL016C, strain dcc1, active compounds read low 0.999 | locus YCL029C, strain bik1, active compounds read low 1.03 | locus YCL061C, strain MRC1, active compounds read low 1 | locus YCL069W, strain vba3, active compounds read low 1 | locus YCR088W, strain abp1, active compounds read low 1 | locus YDL005C, strain med2, active compounds read low 1.01 | locus YDL035C, strain GPR1, active compounds read low 1.03 | locus YDL040C, strain nat1, active compounds read low 1 | locus YDL074C, strain BRE1, active compounds read low 1.03 | locus YDL101C, strain DUN1, active compounds read low 1.02 | locus YDL185W, strain tfp1, active compounds read low 1.04 | locus YDL192W, strain arf1, active compounds read low 1.03 | locus YDR001C, strain nth1, active compounds read low 1.01 | locus YDR069C, strain doa4, active compounds read low 0.985 | locus YDR101C, strain arx1, active compounds read low 1.03 | locus YDR137W, strain rgp1, active compounds read low 1.02 | locus YDR150W, strain NUM1, active compounds read low 1.02 | locus YDR159W, strain sac3, active compounds read low 0.978 | locus YDR162C, strain NBP2, active compounds read low 1.05 | locus YDR195W, strain ref2 0.97 | locus YDR297W, strain sur2, active compounds read low 1.04 | locus YDR318W, strain mcm21, active compounds read low 1.03 | locus YDR334W, strain swr1, active compounds read low 1.02 | locus YDR335W, strain msn5, active compounds read low 1.01 | locus YDR388W, active compounds read low 1.03 | locus YDR392W, strain spt3, active compounds read low 0.907 | locus YDR502C, strain sam2, active compounds read low 1.03 | locus YEL003W, strain gim4, active compounds read low 1.02 | locus YEL037C, strain rad23, active compounds read low 1.01 | locus YEL061C, strain CIN8 (second series), active compounds read low 1.01 | locus YEL061C, strain CIN8, active compounds read low 1.02 | locus YER015W, strain faa2, active compounds read low 1.01 | locus YER016W, strain bim1, active compounds read low 1 | locus YER110C, active compounds read low 1.04 | locus YER111C, strain swi4, active compounds read low 1.01 | locus YER155C, strain BEM2 (second series), active compounds read low 0.973 | locus YER155C, strain BEM2, active compounds read low 1 | locus YER167W, strain BCK2, active compounds read low 1.03 | locus YFR010W, strain ubp6, active compounds read low 1.01 | locus YGL078C, strain dbp3, active compounds read low 1.03 | locus YGL086W, strain mad1, active compounds read low 1.02 | locus YGL167C, strain pmr1, active compounds read low 0.998 | locus YGL173C, strain kem1, active compounds read low 1.02 | locus YGL227W, strain vid30, active compounds read low 1.01 | locus YGL240W, strain doc1, active compounds read low 0.987 | locus YGL248W, strain PDE1, active compounds read low 1.02 | locus YGL253W, strain hxk2, active compounds read low 1.01 | locus YGR135W, strain pre9, active compounds read low 1.03 | locus YGR252W, strain gcn5, active compounds read low 1.01 | locus YHR013C, strain ard1, active compounds read low 0.995 | locus YHR027C, strain rpn1, active compounds read low 1.01 | locus YHR030C, strain SLT2, active compounds read low 1.02 and 0.957 | locus YHR079C, strain IRE1 (second series), active compounds read low 1.03 | locus YHR079C, strain IRE1, active compounds read low 0.967 | locus YHR094C, strain hxt1, active compounds read low 1.03 | locus YHR129C, strain ARP1, active compounds read low 1.02 | locus YHR142W, strain chs7, active compounds read low 1.03 | locus YHR200W, strain rpn10, active compounds read low 1.04 | locus YIL066C, strain RNR3, active compounds read low 1.04 | locus YIL073C, strain SPO22, active compounds read low 1.13 | locus YIL125W, strain kgd1, active compounds read low 1.03 | locus YIR030C, strain dcg1, active compounds read low 1.03 | locus YJL092W, strain hpr5, active compounds read low 1 | locus YJL095W, strain BCK1 (second series), active compounds read low 1.02 | locus YJL095W, strain BCK1, active compounds read low 1.04 and 1 | locus YJL115W, strain asf1, active compounds read low 1.01 | locus YJL129C, strain trk1, active compounds read low 1.01 | locus YJL134W, strain LCB3, active compounds read low 1.01 | locus YJL154C, strain vps35, active compounds read low 1 | locus YJL164C, strain tpk1, active compounds read low 1.02 | locus YJL166W, strain qcr8, active compounds read low 0.989 | locus YJL168C, strain set2, active compounds read low 1.03 | locus YJL187C, strain SWE1 (second series), active compounds read low 1.04 | locus YJL187C, strain SWE1, active compounds read low 1.03 | locus YJR043C, strain POL32, active compounds read low 1.03 | locus YJR066W, strain TOR1, active compounds read low 0.975 | locus YKL009W, strain mrt4, active compounds read low 1.05 | locus YKL068W, active compounds read low 1.05 | locus YKL085W, strain MDH1 (second series), active compounds read low 1.03 | locus YKL085W, strain MDH1, active compounds read low 1.03 | locus YKL160W, strain elf1, active compounds read low 0.963 | locus YKR001C, strain vps1, active compounds read low 1.01 | locus YKR026C, strain gcn3, active compounds read low 1.01 | locus YKR091W, strain srl3, active compounds read low 1.01 | locus YLL001W, strain dnm1, active compounds read low 0.992 | locus YLL026W, active compounds read low 1 | locus YLL041C, strain sdh2, active compounds read low 1.01 | locus YLR027C, strain aat2, active compounds read low 1 | locus YLR039C, strain RIC1, active compounds read low 1.09 | locus YLR058C, strain SHM2, active compounds read low 1.03 | locus YLR102C, strain apc9, active compounds read low 1.03 | locus YLR113W, strain HOG1, active compounds read low 0.94 | locus YLR221C, strain rsa3, active compounds read low 0.999 | locus YLR258W, strain gsy2, active compounds read low 1.01 | locus YLR262C, strain YPT6 (second series), active compounds read low 0.994 | locus YLR262C, strain YPT6, active compounds read low 1.13 | locus YLR268W, strain sec22, active compounds read low 1.02 | locus YLR320W, strain mms22, active compounds read low 0.991 | locus YLR330W, strain CHS5, active compounds read low 1.02 | locus YLR342W, strain FKS1 (second series), active compounds read low 1.02 | locus YLR342W, strain FKS1, active compounds read low 1.01 | locus YLR357W, strain rsc2, active compounds read low 1.01 | locus YLR370C, strain arc18, active compounds read low 1.02 | locus YLR371W, strain rom2, active compounds read low 1.02 | locus YLR384C, strain iki3, active compounds read low 1.01 | locus YLR418C, strain cdc73, active compounds read low 1.04 | locus YML016C, strain PPZ1, active compounds read low 1.02 | locus YML032C, strain rad52, active compounds read low 1.02 | locus YML120C, strain ndi1, active compounds read low 1.01 | locus YML124C, strain tub3, active compounds read low 1.04 | locus YMR058W, strain fet3, active compounds read low 1.01 | locus YMR078C, strain ctf18, active compounds read low 1.06 | locus YMR125W, strain sto1, active compounds read low 0.973 | locus YMR129W, active compounds read low 1.01 | locus YMR205C, strain PFK2, active compounds read low 0.966 | locus YMR223W, strain ubp8, active compounds read low 1.02 | locus YMR231W, strain pep5, active compounds read low 1.01 | locus YMR307W, strain GAS1, active compounds read low 1.01 | locus YNL067W, strain RPL9B, active compounds read low 1.04 | locus YNL071W, strain lat1, active compounds read low 1 | locus YNL128W, strain TEP1, active compounds read low 1.02 | locus YNL183C, strain NPR1, active compounds read low 0.937 | locus YNL209W, strain ssb2, active compounds read low 1.01 | locus YNL233W, strain BNI4, active compounds read low 1.03 | locus YNL248C, strain rpa49, active compounds read low 0.953 | locus YNL250W, strain rad50, active compounds read low 1.04 | locus YNL271C, strain bni1, active compounds read low 1.04 | locus YNL298W, strain CLA4, active compounds read low 1.05 | locus YNL307C, strain MCK1, active compounds read low 1.05 | locus YNL322C, strain KRE1 (second series), active compounds read low 0.998 | locus YNR049C, strain mso1, active compounds read low 1.01 | locus YNR052C, strain pop2, active compounds read low 1.02 | locus YOL012C, strain htz1 1.37 | locus YOL147C, strain pex11, active compounds read low 1.02 | locus YOR001W, strain rrp6, active compounds read low 1 | locus YOR061W, strain CKA2, active compounds read low 1.02 | locus YOR069W, strain VPS5, active compounds read low 1.01 | locus YOR070C, strain gyp1, active compounds read low 1.01 | locus YOR080W, strain dia2, active compounds read low 0.998 | locus YOR083W, strain WHI5, active compounds read low 0.968 | locus YOR106W, strain vam3, active compounds read low 0.988 | locus YOR136W, strain idh2, active compounds read low 1.04 | locus YOR144C, strain elg1, active compounds read low 1.01 | locus YOR184W, strain ser1, active compounds read low 1.02 | locus YOR231W, strain MKK1, active compounds read low 0.966 | locus YOR265W, strain rbl2, active compounds read low 0.999 | locus YOR270C, strain vph1, active compounds read low 0.981 | locus YOR290C, strain snf2, active compounds read low 1 | locus YOR316C, strain cot1, active compounds read low 1.04 | locus YPL051W, strain arl3, active compounds read low 0.988 | locus YPL055C, strain LGE1, active compounds read low 1.05 | locus YPL078C, strain atp4, active compounds read low 0.958 | locus YPL106C, strain sse1, active compounds read low 1 | locus YPL240C, strain hsp82, active compounds read low 1.01 | locus YPL241C, strain CIN2, active compounds read low 1.02 | locus YPL256C, strain CLN2, active compounds read low 0.986 | locus YPR119W, strain clb2, active compounds read low 1.03 | locus YPR141C, strain kar3, active compounds read low 1.03 | locus YPR163C, strain tif3, active compounds read low 1.01 | locus YPR167C, strain met16, active compounds read low 1.04 | strain wtn01, active compounds read low 1.03
